16 molecules from PubChem BioAssay can be followed below.

Experiment [1] has as its system Plasmodium falciparum Sir2 (PF13_0152, Sir2A). Briefly: pfSir2 binders on small-molecule microarrays, primary screen, biochemical, small-molecule microarray, 635 nm fluorescence (AID 1098).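 Also: score merges spot fluorescence intensity with its signal-to-noise ratio.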 The settings on record: small-molecule microarray binding, fluorescence 635 nm; higher = more signal.
Experiment [2] in a line: small-molecule microarray binders of probe aDKK1, primary screen, biochemical, biotinylated probe, 635/667 nm fluorescence (AID 1099).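 Also: score merges 667nm spot fluorescence with signal to noise across triplicate slides; reference of the scale not given here.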 The settings on record: higher = more signal.
Experiment [3] is described as follows: small-molecule microarray binders of probe aCHRDL2, primary screen, biochemical, biotinylated probe, 635/667 nm fluorescence (AID 1100). The settings on record: higher = more signal.
Experiment [4] is described as follows: splicing luciferase reporter signal modulators, primary screen, spliceosome inhibition project, cell-based, HEK293, splice +/- reporter (AID 1101).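 Also: HEK293 cells carrying a splicing-competent luciferase reporter gene; test concentration not given here.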 The following applies: luminescence, 24 h, higher = more signal, called active from +8 up or from −8 down. A general note: A reporter such as luciferase makes a cellular process visible.
Experiment [5] deals with Fibroblast growth factor 10 (Homo sapiens) (UniProt O15520). Briefly: FGF10 binders on small-molecule microarrays, primary screen, biochemical, small-molecule microarray, 635 nm fluorescence (AID 1102). The following applies: FGF10 binding, fluorescence 635 nm, higher = more signal.
Experiment [6] concerns glycogen synthase kinase-3 (GSK3A per assay name; protocol says GSK3B). Briefly: GSK3 binders on small-molecule microarrays, primary screen, biochemical, small-molecule microarray, 635 nm fluorescence, GSK3A (AID 1103). Also: the record names both GSK3A and GSK3B. The settings on record: small-molecule microarray binding, fluorescence 635 nm; higher = more signal.
The target of experiment [7] is Epidermal growth factor receptor (Homo sapiens) (UniProt P00533). The experiment is described as follows: EGFR binders on small-molecule microarrays, primary screen, biochemical, small-molecule microarray, 635 nm fluorescence (AID 1104).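 Also: score merges 667 nm emission intensity with spot signal to noise over triplicate slides.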 The following applies: EGFR binding, higher = more signal.
Experiment [8] has as its target Follistatin-related protein 3 (Homo sapiens) (UniProt O95633). Briefly: FSTL3 binders on small-molecule microarrays, primary screen, biochemical, small-molecule microarray, 635 nm fluorescence (AID 1105).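 Also: score merges emission near 667 nm and signal to noise per printed spot across three slides.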 The following applies: FSTL3 binding, higher = more signal.
Experiment [9] deals with Dickkopf-related protein 1 (Homo sapiens) (UniProt O94907). Briefly: DKK1 binders on small-molecule microarrays, primary screen, biochemical, small-molecule microarray, 635 nm fluorescence scan (AID 1106).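 Also: score merges emission near 667 nm with signal to noise over three replicate slides.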 The following applies: DKK1 binding, higher = more signal.
For experiment [10], the system named is Inhibin beta A chain (activin A). Briefly: INHBA (activin A) binders on microarrays, primary screen, biochemical, small-molecule microarray, 635 nm fluorescence scan (AID 1107).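 Also: mouse activin A protein probed at 4.33 µg/mL on printed slides; score merges bound-protein fluorescence near 667 nm with spot signal-to-noise.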 The settings on record: small-molecule microarray binding, higher = more signal.

Structures are written as SMILES. Calls of active or inactive are those of the source.

Sequence of Dickkopf-related protein 1 (Homo sapiens) (O94907 whole entry, looked up): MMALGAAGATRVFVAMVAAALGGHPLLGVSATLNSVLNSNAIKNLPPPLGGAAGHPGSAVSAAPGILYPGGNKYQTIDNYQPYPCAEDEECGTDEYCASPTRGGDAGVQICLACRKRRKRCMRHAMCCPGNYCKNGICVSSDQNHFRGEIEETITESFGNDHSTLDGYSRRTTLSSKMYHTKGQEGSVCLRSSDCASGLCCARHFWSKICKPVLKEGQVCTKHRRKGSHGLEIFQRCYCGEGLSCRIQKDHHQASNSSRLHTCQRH
Sequence of Fibroblast growth factor 10 (Homo sapiens) (O15520 whole entry, looked up): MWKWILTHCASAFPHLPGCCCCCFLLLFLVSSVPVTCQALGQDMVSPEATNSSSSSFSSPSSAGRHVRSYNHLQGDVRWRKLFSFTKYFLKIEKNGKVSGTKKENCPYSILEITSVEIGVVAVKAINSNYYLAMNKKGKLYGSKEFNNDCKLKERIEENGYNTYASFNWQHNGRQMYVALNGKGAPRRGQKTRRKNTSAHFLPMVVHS
Sequence of Epidermal growth factor receptor (Homo sapiens) (P00533 whole entry, looked up): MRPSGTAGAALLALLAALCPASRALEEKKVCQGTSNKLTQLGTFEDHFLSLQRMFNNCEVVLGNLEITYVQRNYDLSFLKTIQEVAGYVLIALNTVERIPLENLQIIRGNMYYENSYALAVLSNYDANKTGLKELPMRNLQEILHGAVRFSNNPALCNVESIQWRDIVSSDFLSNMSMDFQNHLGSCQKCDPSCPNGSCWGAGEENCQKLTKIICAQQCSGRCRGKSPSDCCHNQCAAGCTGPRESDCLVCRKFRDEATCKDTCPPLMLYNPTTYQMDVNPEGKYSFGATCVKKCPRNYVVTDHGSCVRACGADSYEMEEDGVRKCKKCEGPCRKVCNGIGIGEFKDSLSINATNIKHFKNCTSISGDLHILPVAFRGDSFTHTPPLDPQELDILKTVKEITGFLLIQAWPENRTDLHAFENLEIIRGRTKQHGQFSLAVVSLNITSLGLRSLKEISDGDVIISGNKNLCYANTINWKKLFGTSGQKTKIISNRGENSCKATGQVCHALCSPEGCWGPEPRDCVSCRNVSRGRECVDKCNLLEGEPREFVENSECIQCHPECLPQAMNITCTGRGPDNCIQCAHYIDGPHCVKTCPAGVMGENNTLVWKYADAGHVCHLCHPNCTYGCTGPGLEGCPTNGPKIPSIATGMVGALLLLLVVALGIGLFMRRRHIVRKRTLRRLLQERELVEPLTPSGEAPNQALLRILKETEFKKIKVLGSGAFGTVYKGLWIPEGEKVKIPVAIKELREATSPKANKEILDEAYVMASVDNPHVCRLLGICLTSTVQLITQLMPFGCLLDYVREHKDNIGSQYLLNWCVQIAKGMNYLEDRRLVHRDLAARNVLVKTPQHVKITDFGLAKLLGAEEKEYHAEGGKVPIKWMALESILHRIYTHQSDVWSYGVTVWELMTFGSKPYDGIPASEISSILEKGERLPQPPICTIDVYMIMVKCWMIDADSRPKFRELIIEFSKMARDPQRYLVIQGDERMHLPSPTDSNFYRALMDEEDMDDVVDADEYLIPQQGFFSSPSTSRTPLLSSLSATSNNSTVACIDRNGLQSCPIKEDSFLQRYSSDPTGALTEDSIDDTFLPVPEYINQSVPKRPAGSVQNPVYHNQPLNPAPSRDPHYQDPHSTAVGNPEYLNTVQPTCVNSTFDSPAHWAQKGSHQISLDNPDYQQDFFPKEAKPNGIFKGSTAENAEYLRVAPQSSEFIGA
Sequence of Follistatin-related protein 3 (Homo sapiens) (O95633 whole entry, looked up): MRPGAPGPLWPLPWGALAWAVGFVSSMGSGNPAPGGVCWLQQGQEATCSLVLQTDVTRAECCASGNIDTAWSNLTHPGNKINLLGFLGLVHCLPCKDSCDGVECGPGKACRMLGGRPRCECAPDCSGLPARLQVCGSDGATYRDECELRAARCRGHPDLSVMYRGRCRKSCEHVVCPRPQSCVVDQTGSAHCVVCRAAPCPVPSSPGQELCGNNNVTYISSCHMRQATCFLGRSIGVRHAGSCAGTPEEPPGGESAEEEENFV

For `O=C1O[C@@H](c2ccccc2)[C@@H](c2ccccc2)N2[C@@H](c3ccc(OCCO)cc3)[C@]3(C(=O)Nc4ccccc43)[C@@H](C(=O)NC[C@H](O)c3ccccc3)[C@H]12`, the composite z-score in experiment [1] came out at 1.17; in experiment [2], 0.189; in [3], 0.2; in experiment [5], 0.55; in experiment [6], 0.445; in [7], 0.566. Besides, the values for the composite z-score in experiment [8], in [9] and in [10] were 0.33, 0.334 and 0.632, respectively. Also, in [4], the z-score was -0.203 (inactive).

Regarding `COCC(=C=CC[C@@H](O)c1ccccc1OCCO)C[C@@H](O)c1cc(Cl)cc(Cl)c1O`, the composite z-score is 0.781 in [1]; -0.174 in experiment [2]; -0.607 in experiment [3]; 1.23 in [5]; 1.28 in experiment [6]; 0.334 in [7]. For the same molecule, the figures for the composite z-score in experiment [8], in [9] and in experiment [10] were 1.23, 0.317 and 0.495, respectively. Besides, the z-score in experiment [4] is -0.458 (inactive).

Take `C[N+](C)(C)CCCCNC(=O)[C@H]1C[C@H]2C(=O)N[C@@H](Cc3ccccc3)C(=O)N2[C@H]1c1ccc(O)cc1`: the composite z-score in experiment [1] is 0.137; in experiment [2], -0.0123; in experiment [3] it was -0.0505; in experiment [5] it was 0.612; in experiment [6], 0.0215; in experiment [7], 0.231. The composite z-score came to 0.953 in [8], 1.22 in experiment [9] and 0.859 in experiment [10]. Moreover, the z-score in experiment [4] was 0.0946 (inactive).

As to `C=C(COC)/C(=C/C[C@@H](OC(C)=O)c1ccc(OCCO)cc1)c1cc(C(=O)OC)ccc1OC`, the composite z-score is 1.22 in experiment [1]; 0.455 in experiment [2]; -0.103 in experiment [3]; 1.54 in [5]; 0.794 in experiment [6]; 0.265 in [7]. Further, the composite z-score in [8] amounted to 1.27; in experiment [9] it was 0.43; in experiment [10], 0.884. For the same molecule, the z-score in [4] was 0.585 (inactive).

Take `O=C1OCCC/C=C\[C@H]2OC34C=CCN(c5ccc6ccccc6c5)C(=O)[C@H]3N(CCCCCCO)C(=O)[C@@H]4C12` (stereo not given in full): the composite z-score in experiment [1] was 1.35; in experiment [2] it was -0.234; in [3] it was 0.711; in [5], -0.873; in experiment [6], -0.525; in [7] it was 0.102. Besides, the composite z-score in [8] was 0.0824; in experiment [9], -1.71; in experiment [10] it was 0.998. For the same molecule, in experiment [4], the z-score is -1.39 (inactive).

Turning to `C=CCOC(=O)[C@@H]1[C@H]2C(=O)O[C@H](c3ccccc3)[C@H](c3ccccc3)N2[C@H](c2ccc(OCCOC(=O)[C@@H]3C[C@@H]4C(=O)N[C@@H](Cc5ccccc5)C(=O)N4[C@@H]3c3ccc(O)cc3)cc2)[C@@]12C(=O)Nc1ccc(I)cc12`, the composite z-score is 1.46 in experiment [1]; -0.191 in experiment [2]; -0.35 in [3]; 1.16 in experiment [5]; 1.19 in experiment [6]; 0.711 in experiment [7]. In addition, the composite z-score worked out at 1.38 in [8], 1.03 in [9] and 0.518 in experiment [10]. The z-score in experiment [4] was -1.17 (inactive).

On to `C=CCOC(=O)[C@H]1[C@@H]2C(=O)O[C@@H](c3ccccc3)[C@@H](c3ccccc3)N2[C@@H](c2ccc(OCCOC(=O)[C@H]3C[C@H]4C(=O)N5CCC[C@H]5C(=O)N4[C@H]3c3ccc(O)cc3)cc2)[C@]12C(=O)Nc1ccc(I)cc12`, for which the composite z-score in experiment [1] is 2.09; in experiment [2] it was 1.76; in experiment [3] it was 1.42; in experiment [5], 1.47; in experiment [6] it was 1.37; in experiment [7] it was 0.429. The composite z-score in experiment [8] stood at 1.42; in [9] it was 1.97; in experiment [10], 1.41. Moreover, in [4], the z-score is -1.93 (inactive).

As for `CC(C)C[C@@H]1NC(=O)[C@@H]2C[C@H](C(=O)NCCCCCN)[C@H](c3cccc(OCCO)c3)N2C1=O`, the composite z-score in [1] was 1.44; in experiment [2], -0.0704; in experiment [3], 0.527; in [5], 0.272; in experiment [6], 0.685; in experiment [7], -0.26. The composite z-score in experiment [8] is 0.627; in experiment [9] it was 0.387; in experiment [10] it was 0.842. Besides, in experiment [4], the z-score was -1.08 (inactive).

Consider `CCCC[C@H]1OB(O)C[C@H]2C1=C(COc1ccccc1)C[C@H]1C(=O)N(C)C(=O)[C@H]12`, for which the composite z-score in experiment [1] is -0.328; in [2], 0.0763; in experiment [3], -0.442; in [5], 0.429; in experiment [6], -0.0785; in experiment [7] it was 0.447. For the same molecule, the composite z-score was determined as 0.43 in [8], 0.439 in experiment [9] and 0.741 in experiment [10]. Further, the z-score in experiment [4] was 0.377 (inactive).

`CC(C)(C)OC(=O)CC[C@]1(C(=O)O)N=C(c2ccc(OCCCO)cc2)O[C@H]1c1ccccc1N=[N+]=[N-]`: the composite z-score in experiment [1] was 1.34; in experiment [2], 1.75; in experiment [3], 1.11; in [5] it was 0.443; in experiment [6], 0.581; in experiment [7] it was -0.143. Also, the composite z-score in [8] came out at 0.4; in [9], 0.0608; in experiment [10] it was 0.977. Also, the z-score in [4] is 0.115 (inactive).

Turning to `CCOC(=O)[C@H]1CC=C2CC1C(=O)N1CCC[C@@H]1[C@@H]2O[Si](C)(C)C(C)(C)C` (stereo not given in full), the composite z-score in experiment [1] was -0.105; in experiment [2], -0.539; in [3] it was -1.04; in experiment [5] it was -0.997; in [6], -1.22; in experiment [7], -0.265. In addition, the composite z-score was -1.02 in experiment [8], -0.177 in experiment [9] and 0.928 in experiment [10]. For the same molecule, the z-score in [4] is 0.582 (inactive).

Turning to `COC(=O)[C@@]1(Cc2ccccc2)[C@H]2c3cc(C(=O)N(C)C)n(CCSCCO)c3C[C@H]2CN1C(=O)c1ccccc1`, the composite z-score is 0.751 in experiment [1]; 0.692 in experiment [2]; 0.829 in experiment [3]; 0.3 in experiment [5]; -0.205 in experiment [6]; -0.348 in experiment [7]. Besides, the composite z-score in experiment [8] is -0.353; in experiment [9], -0.772; in experiment [10], 0.442. Also, in [4], the z-score was -1.48 (inactive).

In the case of `Cc1ccc(S[C@]2(C(=O)NCC(C)C)CC(=O)N(Cc3cc(C(F)(F)F)cc(C(F)(F)F)c3)[C@@H]2c2ccc(CO)cc2I)cc1`, the composite z-score in [1] was -0.313; in experiment [2], 0.75; in experiment [3] it was 1.39; in experiment [5] it was -0.755; in experiment [6] it was -1.16; in [7] it was -1.78. Further, the results for the composite z-score in experiment [8], in experiment [9] and in experiment [10] were -0.615, -2.14 and 0.923, respectively. In [4], the z-score is -0.0957 (inactive).

As to `O=C1c2ccccc2[C@@]2(Cc3ccccc3N(CCN3CCOCC3)C2=O)[C@H](c2ccc(CO)cc2)N1Cc1ccccc1`, the composite z-score in experiment [1] was 0.878; in [2], -0.0074; in experiment [3], 0.278; in experiment [5], -0.667; in [6], -1.23; in experiment [7] it was -1.17. Besides, the composite z-score in [8] is -0.267; in experiment [9], -0.391; in [10] it was 0.819. In experiment [4], the z-score is -0.765 (inactive).

As for `CN(C)CCCC[C@@H]1NC(=O)[C@H]2C[C@@H](C(=O)NCCCCCNC(=O)CS)[C@@H](c3cccc(OCCO)c3)N2C1=O`, the composite z-score in [1] is 1.12; in experiment [2] it was -0.144; in [3], 0.61; in [5], 0.305; in experiment [6], 0.894; in experiment [7], 0.227. The figures for the composite z-score in [8], in experiment [9] and in experiment [10] were 0.65, 0.459 and -0.0899, respectively. The z-score in [4] is 0.515 (inactive).

On to `COCCOC(=O)N1C(=O)[C@@]2(c3cc(C#CCCO)ccc31)[C@H](c1ccc(OCCO)cc1)N1[C@H](c3ccccc3)[C@H](c3ccccc3)OC(=O)[C@H]1[C@@H]2C(=O)N1CCN(c2ncccn2)CC1`, for which the composite z-score was 0.732 in experiment [1]; -0.104 in experiment [2]; 0.27 in experiment [3]; 1.03 in [5]; 1.31 in experiment [6]; 0.629 in experiment [7]. Also, the composite z-score in [8] was found to be 1.39; in [9], 0.783; in experiment [10], 0.845. For the same molecule, in experiment [4], the z-score was 0.319 (inactive).
